About 83,000 compounds went through this panel and 20% of them were active in at least one assay; those are over-represented in the sample as a whole.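 Method: cells in 96-well plates; compound added at one concentration; 48 h incubation; percent growth measured; values under 10 scored active.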 The source made the active and inactive calls.
tested on: MDA-MB-231 breast; test: NCI-60 one-dose screen, 48 h (100 = growth as untreated, 0 = no growth, -100 = all killed); details: 10 µM unless noted

| Compound | growth |
| --- | --- |
| O=C1Nc2ccccc2/C1=C/c1cn(CC(O)Cn2cc(/C=C3\C(=O)Nc4ccccc43)c3ccccc32)c2ccccc12 (stereo not drawn) | -79.9% (active) |
| COC(=O)Nc1nc2ccc(C(=O)c3ccccc3N(C)C3COC3)cc2[nH]1 | 55.2% (inactive) |
| COC(=O)/C=C/c1cc(O)c2oc(-c3ccc(O)c(O)c3)c(C(=O)OC)c2c1 | 31.1% (inactive) |
| CC(C)OC(=O)[C@H](C)N[P@@](=O)(OC[C@@]1(C)O[C@@H](n2cc(F)c(N)nc2=O)C[C@@H]1O[P@](=O)(N[C@@H](C)C(=O)OC(C)C)Oc1ccccc1)Oc1ccccc1 | 119% (inactive) |
| COc1cc2ncnc(Nc3ccc4c(cnn4C(=O)Nc4ccccc4)c3)c2cc1OC | 112% (inactive) |
| Cc1nnc(/N=C2\NC(=O)/C(=C/C=C/c3ccccc3)S2)s1 | 71.4% (inactive) |
| COC(c1ccccc1)C(Br)C(=O)c1ccccc1 (stereo not drawn) | 92.9% (inactive) |
| O=C1c2ccccc2CCc2ccccc21 | 96.8% (inactive) |
| COc1cc2ncnc(-n3ncc4cc(NC(=O)Nc5ccccc5)ccc43)c2cc1OC | -8.14% (active) |
| COc1cc(-c2cc3cnccc3c3nc(N)c4ccncc4c23)cc(OC)c1OC | 42.9% (inactive) |
| COc1cc(OC)c(NC(=O)n2ncc3cc(Nc4ncnc5ccccc45)ccc32)cc1Cl | 97.2% (inactive) |
| COc1cc(OC)cc(-c2ccc(-c3ccc(C(=N)N)cc3)s2)c1 | -77% (active) |
| CC1(C)NCCC[C@]2(C)[C@H]3CC=C4[C@@H]5C[C@](C)(COC(=O)c6ccccc6C(=O)O)CC[C@]5(C)CC[C@@]4(C)[C@]3(C)CC[C@@H]12 | 84% (inactive) |
